Test [1] in a line: A CellTox Green Cytotoxicity Assay to monitor cytotoxicity in HEK293 cells - 32 hour (AID 1224881). Also: nearly all actives have a fitted effect of over 40% in size. An outline of the steps: (§1)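 Each value comes from one timepoint of a single continuous run in which HEK293 cells with CellTox Green were exposed to compound for up to 40 h at 37 C, dye fluorescence rising with cell death.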
Test [2] in a line: A CellTox Green Cytotoxicity Assay to monitor cytotoxicity in HepG2 cells - 0 hour (AID 1224882). Also: nearly all actives have a fitted effect of over 35% in size. The method, boiled down:
(§2)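 Continuous culture of HepG2 cells with a membrane-impermeant DNA dye; rising fluorescence marks dead cells. Compound exposure lasted up to 40 h at 37 C, with reads every 8 h from 0 h.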

A short description of test [3]: A CellTox Green Cytotoxicity Assay to monitor cytotoxicity in HepG2 cells - 32 hour (AID 1224883). Also: nearly all actives have a fitted effect of over 50% in size. The method, boiled down:
as §2

Test [4] can be described thus: A CellTox Green Cytotoxicity Assay to monitor cytotoxicity in HEK293 cells - 8 hour (AID 1224884). Also: nearly all actives have a fitted effect of over 35% in size. The method, boiled down:
as §1

A short description of test [5]: qHTS RealTime-Glo MT Cell Viability Assay in HepG2 cells - 16 hour (AID 1224885). Also: nearly all actives have a fitted effect of over 50% in size. The method, boiled down:
(§3)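 HepG2 suspension premixed with RealTime-Glo reagents is plated at 600 cells per well and left 5 h at 37 C/5% CO2. Compounds in DMSO then go in, and bioluminescence reflecting viable cell number is recorded over 40 h.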
(In general: qHTS replaces the single test concentration by a dilution series.)

A short description of test [6]: qHTS RealTime-Glo MT Cell Viability Assay in HEK293 cells - 24 hour (AID 1224886). Also: nearly all actives have a fitted effect of over 50% in size. Also: potency is read from the fitted curve at half-maximal effect. An outline of the steps:
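Reads taken at 0, 8, 16, 24, 32 and 40 h from the same wells. HEK293 cells (600/well) carried RealTime-Glo reagents from seeding, with compound added after a 5 h settle at 37 C.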

Test [7] is described as follows: qHTS RealTime-Glo MT Cell Viability Assay in HEK293 cells - 8 hour (AID 1224887). Also: nearly all actives have a fitted effect of over 50% in size. Also: potency is read from the fitted curve at half-maximal effect. An outline of the steps:
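qHTS format; HEK293 cells with NanoLuc/prosubstrate reagent, 37 C/5% CO2 for 5 h pre-dosing; compounds 23 nL in DMSO; luminescence at each time point reflects viable cells.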

The nature of test [8]: A CellTox Green Cytotoxicity Assay to monitor cytotoxicity in HEK293 cells - 16 hour (AID 1224888). Also: nearly all actives have a fitted effect of over 35% in size. The method, boiled down: as §1
Test [9] in a line: qHTS RealTime-Glo MT Cell Viability Assay in HepG2 cells - 0 hour (AID 1224889). Also: nearly all actives have a fitted effect of over 50% in size. The method, boiled down:
as §3

The nature of test [10]: A CellTox Green Cytotoxicity Assay to monitor cytotoxicity in HepG2 cells - 8 hour (AID 1224890). Also: nearly all actives have a fitted effect of over 45% in size. An outline of the steps: as §2

SMILES strings stand for the structures. Inconclusive results are not listed. Activity calls are given as the source filed them. Calls follow the shape of the dose curve; as a rule, active = well fitted curve in the direction sought with a large enough effect in the repeat runs; inconclusive = weak or mixed curves; inactive = no such curve, though single readings can be large; an effect the other way counts as inactive or inconclusive.

Regarding `CCC1NC(=O)c2cc(S(N)(=O)=O)c(Cl)cc2N1` (stereo not given), the Potency result in test [1], in test [2], in [3], in test [4], in [5] and in test [6] was “inactive” throughout. Further, the Potency entry in [7], in test [8], in test [9] and in [10] was “inactive” throughout.
As for `Cc1[nH]cnc1CN1CCc2c(c3ccccc3n2C)C1=O`, the Potency entry in test [1], in [2], in [3], in [4], in [5] and in [6] was “inactive” each time. The Potency entry in [7], in test [8], in [9] and in test [10] was “inactive” throughout.
In the case of `O=C(OC(=O)c1ccccc1)c1ccccc1`, the Potency entry in [1], in test [2], in test [3], in test [4], in [5] and in test [6] was “inactive” in each case. In addition, the Potency entry in [7], in [8], in [9] and in test [10] was “inactive” throughout.
For `O=C(O)C[C@H](NC(=O)OCc1ccccc1)C(=O)O`, the Potency entry in test [1], in test [2], in [3], in test [4], in test [5] and in test [6] was “inactive” each time. For the same compound, the Potency entry in test [7], in test [8], in [9] and in [10] was “inactive” each time.
Take `CC(C)C=O`: the Potency result in test [1], in [2], in test [3], in test [4], in [5] and in test [6] was “inactive” throughout. The Potency result in [7], in test [8] and in [10] was “inactive” in each case.
Consider `O=C=Nc1ccc(Cl)c(Cl)c1`, for which the Potency entry in test [1], in test [2], in test [3], in [4], in [5] and in [6] was “inactive” throughout. Also, the Potency result in test [7], in test [8] and in test [10] was “inactive” throughout.
As for `CC(=O)c1cc2ccccc2s1`, the Potency result in test [1], in test [2], in [3], in test [4], in [5] and in test [6] was “inactive” in each case. Moreover, the Potency result in test [7], in test [8], in test [9] and in test [10] was “inactive” throughout.
On to `C=C/C(C)=C/C/C=C(\C)CCC=C(C)C`, for which the Potency entry in test [1], in [2], in test [3], in test [4], in test [5] and in [6] was “inactive” throughout. In addition, the Potency entry in [7], in [8] and in test [10] was “inactive” throughout.
For the compound `C=C(C)C(=O)OCCCCCCCCCCCCC`, the Potency result in test [1], in [2], in [3], in test [4], in test [5] and in test [6] was “inactive” in each case. Moreover, the Potency result in [7], in [8] and in test [10] was “inactive” in each case.
Take `Cc1ccccc1N=C(N)Nc1ccccc1C`: the Potency entry in test [1], in test [2], in test [3], in [4], in [5] and in test [6] was “inactive” throughout. Besides, the Potency entry in test [7], in test [8], in test [9] and in [10] was “inactive” throughout.
`CC1CC(C)C(=O)C1=O` (stereo not given): the Potency entry in test [1], in [2], in [3], in test [4], in test [5] and in test [7] was “inactive” throughout. The Potency entry in test [8], in test [9] and in [10] was “inactive” in each case. In [6], the Potency was 13.8 µM (active).
Consider `C=C1CCC2CC1C2(C)C` (stereo not given), for which the Potency entry in test [1], in [2], in test [3], in [4], in [5] and in test [6] was “inactive” throughout. Besides, the Potency result in [7], in [8] and in [10] was “inactive” in each case.
Consider `CC1=C(CC=O)C(C)(C)CCC1`, for which the Potency entry in test [1], in test [2], in test [3], in test [4], in test [5] and in test [6] was “inactive” throughout. For the same compound, the Potency entry in test [7], in test [8] and in test [10] was “inactive” in each case.
Take `CCOC(=O)OC(C)OC(=O)[C@@H]1N2C(=O)[C@@H](NC(=O)[C@H](N)c3ccccc3)[C@H]2SC1(C)C` (stereo not given in full): the Potency result in test [1], in [2], in test [3], in [4], in [5] and in [6] was “inactive” each time. Also, the Potency entry in test [7], in test [8], in test [9] and in [10] was “inactive” in each case.
With `O=c1[nH]ncc2ccccc12`, the Potency result in [1], in test [2], in test [3], in test [4], in [5] and in test [6] was “inactive” throughout. The Potency result in test [7], in test [8], in test [9] and in test [10] was “inactive” in each case.
For the compound `CO/N=C(/C(=O)N[C@@H]1C(=O)N2C(C(=O)O)=C(COC(N)=O)CS[C@H]12)c1ccco1`, the Potency entry in test [1], in test [2], in test [3], in [4], in test [5] and in test [6] was “inactive” in each case. Moreover, the Potency entry in [7], in test [8], in [9] and in [10] was “inactive” each time.
On to `C=CC(=O)[O-].C=CC(=O)[O-].[Zn+2]`, for which the Potency result in [1], in [2], in test [3], in test [4], in test [5] and in [6] was “inactive” in each case. Further, the Potency result in test [7], in test [8], in [9] and in test [10] was “inactive” each time.
As to `Oc1cccc(O)c1O`, the Potency result in test [1], in test [2], in [3], in test [4], in test [5] and in test [6] was “inactive” in each case. In addition, the Potency entry in [7], in [8], in test [9] and in [10] was “inactive” throughout.
On to `Cc1ccc(CO)cc1`, for which the Potency result in [1], in [2], in test [3], in test [4], in test [5] and in test [6] was “inactive” each time. The Potency result in test [7], in test [8], in test [9] and in test [10] was “inactive” each time.
As to `CNC(=O)c1cnn(-c2nc(N)c3ncn([C@@H]4O[C@H](CO)[C@@H](O)[C@H]4O)c3n2)c1`, the Potency entry in test [1], in test [2], in test [3], in test [4], in test [5] and in [6] was “inactive” in each case. Besides, the Potency result in [7], in [8], in test [9] and in test [10] was “inactive” in each case.
On to `CC1(C)O[C@@H]2C[C@H]3[C@@H]4C[C@H](F)C5=CC(=O)C=C[C@]5(C)[C@H]4[C@@H](O)C[C@]3(C)[C@]2(C(=O)CO)O1`, for which the Potency result in test [1], in test [2], in [3], in [4], in test [5] and in test [6] was “inactive” throughout. Besides, the Potency entry in test [7], in test [8] and in test [10] was “inactive” in each case.
With `O=C(CCCN1CC=C(n2c(=O)[nH]c3ccccc32)CC1)c1ccc(F)cc1`, the Potency entry in test [1], in test [2], in [3], in test [4], in test [5] and in test [8] was “inactive” in each case. In addition, the Potency entry in [10] is “inactive”. Besides, the Potency in test [6] was 10.7 µM (active); in test [7], 16.9 µM (active).
On to `O=C(CCc1ccc(O)cc1)c1c(O)cc(O)cc1O`, for which the Potency entry in test [1], in test [2], in test [3], in [4], in [5] and in test [8] was “inactive” each time. In addition, the Potency entry in test [10] is “inactive”. Also, the Potency in [6] is 39.8 µM (active); in test [7], 25.1 µM (active).
As to `CCCCCCCCCI`, the Potency result in [1], in test [2], in test [3], in test [4], in test [5] and in [6] was “inactive” in each case. Also, the Potency result in [7], in test [8] and in test [10] was “inactive” each time.

For the origin of these results see PubChem BioAssay (Tox21).
